We go through seven molecules from ChEMBL document CHEMBL2218924, “A broad activity screen in support of a chemogenomic map for kinase signalling research and drug discovery” (Biochem J, 2013).

Assay [1] deals with Serine/threonine-protein kinase PAK 4 (Homo sapiens) (UniProt O96013). The following applies: at 1 µM.
The target is the same in assay [2]. The following applies: at 10 µM.
For assay [3], the target named is Serine/threonine-protein kinase PAK 5 (Homo sapiens) (UniProt Q9P286). To be noted: at 1 µM.
Chain of Serine/threonine-protein kinase PAK 5 (Homo sapiens) (Q9P286 whole entry, looked up): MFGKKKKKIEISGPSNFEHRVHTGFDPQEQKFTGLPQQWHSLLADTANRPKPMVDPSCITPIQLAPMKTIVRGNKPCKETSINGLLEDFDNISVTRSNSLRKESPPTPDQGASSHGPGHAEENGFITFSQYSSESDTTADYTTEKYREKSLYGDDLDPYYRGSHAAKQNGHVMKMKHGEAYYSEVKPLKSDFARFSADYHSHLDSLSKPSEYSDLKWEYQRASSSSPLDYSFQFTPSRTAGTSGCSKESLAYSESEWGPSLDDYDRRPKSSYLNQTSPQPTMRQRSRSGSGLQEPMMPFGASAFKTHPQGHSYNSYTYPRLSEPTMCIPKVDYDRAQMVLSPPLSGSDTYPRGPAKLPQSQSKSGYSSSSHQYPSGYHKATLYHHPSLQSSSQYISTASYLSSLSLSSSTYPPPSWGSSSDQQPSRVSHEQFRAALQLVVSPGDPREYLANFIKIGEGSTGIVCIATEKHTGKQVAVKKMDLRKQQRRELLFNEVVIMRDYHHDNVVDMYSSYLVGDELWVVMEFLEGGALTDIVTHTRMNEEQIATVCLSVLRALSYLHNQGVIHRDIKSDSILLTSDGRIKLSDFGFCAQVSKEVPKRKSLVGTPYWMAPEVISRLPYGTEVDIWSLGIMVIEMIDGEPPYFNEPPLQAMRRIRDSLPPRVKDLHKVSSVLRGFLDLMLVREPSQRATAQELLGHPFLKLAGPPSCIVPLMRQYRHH
The target is the same in assay [4]. The following applies: at 10 µM.
The target in assay [5] is Serine/threonine-protein kinase PAK 6 (Homo sapiens) (UniProt Q9NQU5). To be noted: at 1 µM.
Chain of Serine/threonine-protein kinase PAK 6 (Homo sapiens) (Q9NQU5 whole entry, looked up): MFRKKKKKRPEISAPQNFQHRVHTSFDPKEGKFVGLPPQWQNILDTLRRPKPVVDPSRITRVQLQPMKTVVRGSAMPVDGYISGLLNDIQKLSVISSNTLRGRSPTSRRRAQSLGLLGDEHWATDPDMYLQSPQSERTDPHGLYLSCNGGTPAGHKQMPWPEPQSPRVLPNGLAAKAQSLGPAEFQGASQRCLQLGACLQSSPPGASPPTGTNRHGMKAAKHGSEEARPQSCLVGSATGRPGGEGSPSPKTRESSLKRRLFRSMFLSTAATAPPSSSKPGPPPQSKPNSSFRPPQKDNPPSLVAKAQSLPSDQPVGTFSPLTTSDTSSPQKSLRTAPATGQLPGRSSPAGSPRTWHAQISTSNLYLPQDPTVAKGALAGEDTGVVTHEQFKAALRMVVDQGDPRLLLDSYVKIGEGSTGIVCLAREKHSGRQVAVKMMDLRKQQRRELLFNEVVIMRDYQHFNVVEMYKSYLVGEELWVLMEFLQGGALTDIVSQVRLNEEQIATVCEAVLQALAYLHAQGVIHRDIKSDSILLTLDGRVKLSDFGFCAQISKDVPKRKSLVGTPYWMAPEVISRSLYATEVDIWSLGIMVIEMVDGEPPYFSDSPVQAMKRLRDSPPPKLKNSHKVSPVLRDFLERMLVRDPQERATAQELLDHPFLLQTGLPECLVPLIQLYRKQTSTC
Assay [6] shares this target. The following applies: at 10 µM.
In assay [7] the target is PAS domain-containing serine/threonine-protein kinase (Homo sapiens) (UniProt Q96RG2). The following applies: at 10 µM.
Chain of PAS domain-containing serine/threonine-protein kinase (Homo sapiens) (Q96RG2 whole entry, the tested form may be a part): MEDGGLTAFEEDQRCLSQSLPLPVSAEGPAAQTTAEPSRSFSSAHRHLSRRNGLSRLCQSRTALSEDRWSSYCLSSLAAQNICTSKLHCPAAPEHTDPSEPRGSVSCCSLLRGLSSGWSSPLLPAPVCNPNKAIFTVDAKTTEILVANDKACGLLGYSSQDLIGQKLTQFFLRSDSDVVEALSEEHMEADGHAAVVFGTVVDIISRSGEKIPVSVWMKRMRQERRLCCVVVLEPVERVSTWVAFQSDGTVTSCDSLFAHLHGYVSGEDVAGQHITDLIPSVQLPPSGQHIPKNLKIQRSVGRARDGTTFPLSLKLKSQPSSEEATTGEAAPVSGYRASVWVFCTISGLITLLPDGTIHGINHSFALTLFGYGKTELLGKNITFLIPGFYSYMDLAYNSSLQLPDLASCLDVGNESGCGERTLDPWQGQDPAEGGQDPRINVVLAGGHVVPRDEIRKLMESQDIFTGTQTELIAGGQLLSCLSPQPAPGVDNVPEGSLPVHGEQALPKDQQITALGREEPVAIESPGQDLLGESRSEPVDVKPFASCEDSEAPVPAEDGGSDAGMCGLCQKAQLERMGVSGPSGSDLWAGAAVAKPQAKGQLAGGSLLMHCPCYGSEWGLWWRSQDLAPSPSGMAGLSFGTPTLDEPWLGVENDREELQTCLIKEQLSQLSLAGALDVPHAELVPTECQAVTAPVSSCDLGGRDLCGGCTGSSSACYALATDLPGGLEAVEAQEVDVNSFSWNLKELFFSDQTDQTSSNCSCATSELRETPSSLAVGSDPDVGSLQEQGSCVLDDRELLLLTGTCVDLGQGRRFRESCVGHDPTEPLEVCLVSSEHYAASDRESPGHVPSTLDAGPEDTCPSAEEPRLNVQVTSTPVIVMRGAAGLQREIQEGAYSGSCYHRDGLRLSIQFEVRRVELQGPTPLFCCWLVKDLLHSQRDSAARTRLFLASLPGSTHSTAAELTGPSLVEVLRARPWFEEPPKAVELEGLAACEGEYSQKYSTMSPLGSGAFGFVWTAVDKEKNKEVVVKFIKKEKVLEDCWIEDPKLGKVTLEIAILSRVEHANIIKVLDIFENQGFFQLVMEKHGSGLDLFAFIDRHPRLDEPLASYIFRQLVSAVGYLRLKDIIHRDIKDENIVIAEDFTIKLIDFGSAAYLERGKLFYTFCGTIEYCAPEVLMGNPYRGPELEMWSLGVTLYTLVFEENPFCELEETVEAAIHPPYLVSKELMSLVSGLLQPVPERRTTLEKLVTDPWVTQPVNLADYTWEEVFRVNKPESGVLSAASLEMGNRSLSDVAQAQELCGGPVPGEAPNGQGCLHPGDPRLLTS
Assay [8] deals with Activated CDC42 kinase 1 (Homo sapiens) (UniProt Q07912). The following applies: at 1 µM.
Chain of Activated CDC42 kinase 1 (Homo sapiens) (Q07912 whole entry, looked up): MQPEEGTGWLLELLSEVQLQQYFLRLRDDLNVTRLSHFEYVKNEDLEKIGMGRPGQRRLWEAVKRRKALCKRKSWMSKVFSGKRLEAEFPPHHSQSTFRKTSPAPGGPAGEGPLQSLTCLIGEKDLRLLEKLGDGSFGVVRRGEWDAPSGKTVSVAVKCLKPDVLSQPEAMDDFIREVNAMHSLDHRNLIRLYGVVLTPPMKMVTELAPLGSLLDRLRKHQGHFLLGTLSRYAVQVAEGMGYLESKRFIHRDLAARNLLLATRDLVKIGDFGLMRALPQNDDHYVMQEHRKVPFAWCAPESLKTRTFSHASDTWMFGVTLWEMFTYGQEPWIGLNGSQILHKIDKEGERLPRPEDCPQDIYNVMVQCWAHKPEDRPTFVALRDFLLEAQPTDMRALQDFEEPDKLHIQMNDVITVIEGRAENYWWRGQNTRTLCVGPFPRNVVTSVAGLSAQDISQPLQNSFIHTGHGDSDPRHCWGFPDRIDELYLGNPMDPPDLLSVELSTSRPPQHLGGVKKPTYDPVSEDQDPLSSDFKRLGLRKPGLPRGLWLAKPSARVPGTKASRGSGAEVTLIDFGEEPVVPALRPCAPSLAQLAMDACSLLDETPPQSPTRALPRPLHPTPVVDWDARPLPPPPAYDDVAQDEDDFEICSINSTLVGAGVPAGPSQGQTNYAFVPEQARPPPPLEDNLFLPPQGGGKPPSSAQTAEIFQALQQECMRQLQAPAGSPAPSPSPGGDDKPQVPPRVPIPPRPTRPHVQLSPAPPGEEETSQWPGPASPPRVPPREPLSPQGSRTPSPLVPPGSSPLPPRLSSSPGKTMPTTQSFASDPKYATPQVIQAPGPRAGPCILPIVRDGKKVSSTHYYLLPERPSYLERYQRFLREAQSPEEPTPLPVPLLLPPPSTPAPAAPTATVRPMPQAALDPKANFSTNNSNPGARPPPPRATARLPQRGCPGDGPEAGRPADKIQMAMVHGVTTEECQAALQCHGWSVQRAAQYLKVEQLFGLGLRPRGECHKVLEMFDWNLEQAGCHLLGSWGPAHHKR
Assay [9] has the same target. The following applies: at 10 µM.
Assay [10] concerns the target ALK tyrosine kinase receptor (Homo sapiens) (UniProt Q9UM73). To be noted: at 1 µM.
The target is the same in assay [11]. The following applies: at 10 µM.
The target of assay [12] is T1, Activin receptor type-1B (Homo sapiens) (UniProt P36896).
T1 sequence (whole entry): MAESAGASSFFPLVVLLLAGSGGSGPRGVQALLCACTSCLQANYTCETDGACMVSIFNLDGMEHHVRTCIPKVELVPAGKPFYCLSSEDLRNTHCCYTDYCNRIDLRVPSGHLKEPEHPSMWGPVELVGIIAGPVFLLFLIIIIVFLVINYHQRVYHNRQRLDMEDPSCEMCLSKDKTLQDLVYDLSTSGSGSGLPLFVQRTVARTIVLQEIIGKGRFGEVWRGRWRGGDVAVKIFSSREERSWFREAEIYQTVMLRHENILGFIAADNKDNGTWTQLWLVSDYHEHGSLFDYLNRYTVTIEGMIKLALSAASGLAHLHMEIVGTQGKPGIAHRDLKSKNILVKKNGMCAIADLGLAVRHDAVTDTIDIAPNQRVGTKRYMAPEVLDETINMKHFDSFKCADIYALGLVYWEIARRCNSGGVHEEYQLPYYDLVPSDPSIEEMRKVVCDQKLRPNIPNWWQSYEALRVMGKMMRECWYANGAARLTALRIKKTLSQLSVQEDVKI
The following applies: at 1 µM.

The target of assay [13] is T1, Activin receptor type-1B (Homo sapiens). The following applies: at 10 µM.
For assay [14], the target named is T2, AMP-activated protein kinase (AMPK) alpha-1/beta-1/gamma-1 (Homo sapiens) (UniProt P54619+Q9Y478+Q13131). The following applies: at 1 µM.
For assay [15], the target named is T2, AMP-activated protein kinase (AMPK) alpha-1/beta-1/gamma-1 (Homo sapiens). The following applies: at 10 µM.
In assay [16] the target is T3, AMP-activated protein kinase, AMPK (Homo sapiens) (UniProt P54646+O43741+P54619+Q9UGJ0+Q9Y478+Q13131+Q9UGI9). The following applies: at 1 µM.
Assay [17] concerns the target T3, AMP-activated protein kinase, AMPK (Homo sapiens). The following applies: at 10 µM.
Assay [18] concerns the target T4, NUAK family SNF1-like kinase 1 (Homo sapiens) (UniProt O60285).
T4 sequence (whole entry): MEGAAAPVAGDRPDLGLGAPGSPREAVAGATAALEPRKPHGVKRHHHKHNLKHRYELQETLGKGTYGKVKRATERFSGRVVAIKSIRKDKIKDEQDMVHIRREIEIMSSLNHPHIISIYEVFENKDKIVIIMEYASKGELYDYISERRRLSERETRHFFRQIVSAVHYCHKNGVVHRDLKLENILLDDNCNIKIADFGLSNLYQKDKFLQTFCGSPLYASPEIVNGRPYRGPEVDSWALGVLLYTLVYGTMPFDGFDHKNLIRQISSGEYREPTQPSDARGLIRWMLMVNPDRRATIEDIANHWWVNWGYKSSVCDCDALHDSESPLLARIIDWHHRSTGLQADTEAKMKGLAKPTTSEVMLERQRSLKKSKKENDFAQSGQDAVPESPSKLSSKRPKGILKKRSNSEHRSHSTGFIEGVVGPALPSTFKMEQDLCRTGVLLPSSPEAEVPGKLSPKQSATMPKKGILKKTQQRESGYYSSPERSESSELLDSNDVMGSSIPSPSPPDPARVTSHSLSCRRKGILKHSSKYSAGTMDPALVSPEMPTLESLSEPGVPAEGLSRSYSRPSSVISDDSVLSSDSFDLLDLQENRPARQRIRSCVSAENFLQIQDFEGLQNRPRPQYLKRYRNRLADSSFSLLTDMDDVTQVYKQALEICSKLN
The following applies: at 1 µM.

The target in assay [19] is T4, NUAK family SNF1-like kinase 1 (Homo sapiens). The following applies: at 10 µM.
Assay [20] deals with T5, Mitogen-activated protein kinase kinase kinase 5 (Homo sapiens) (UniProt Q99683).
T5 sequence (whole entry): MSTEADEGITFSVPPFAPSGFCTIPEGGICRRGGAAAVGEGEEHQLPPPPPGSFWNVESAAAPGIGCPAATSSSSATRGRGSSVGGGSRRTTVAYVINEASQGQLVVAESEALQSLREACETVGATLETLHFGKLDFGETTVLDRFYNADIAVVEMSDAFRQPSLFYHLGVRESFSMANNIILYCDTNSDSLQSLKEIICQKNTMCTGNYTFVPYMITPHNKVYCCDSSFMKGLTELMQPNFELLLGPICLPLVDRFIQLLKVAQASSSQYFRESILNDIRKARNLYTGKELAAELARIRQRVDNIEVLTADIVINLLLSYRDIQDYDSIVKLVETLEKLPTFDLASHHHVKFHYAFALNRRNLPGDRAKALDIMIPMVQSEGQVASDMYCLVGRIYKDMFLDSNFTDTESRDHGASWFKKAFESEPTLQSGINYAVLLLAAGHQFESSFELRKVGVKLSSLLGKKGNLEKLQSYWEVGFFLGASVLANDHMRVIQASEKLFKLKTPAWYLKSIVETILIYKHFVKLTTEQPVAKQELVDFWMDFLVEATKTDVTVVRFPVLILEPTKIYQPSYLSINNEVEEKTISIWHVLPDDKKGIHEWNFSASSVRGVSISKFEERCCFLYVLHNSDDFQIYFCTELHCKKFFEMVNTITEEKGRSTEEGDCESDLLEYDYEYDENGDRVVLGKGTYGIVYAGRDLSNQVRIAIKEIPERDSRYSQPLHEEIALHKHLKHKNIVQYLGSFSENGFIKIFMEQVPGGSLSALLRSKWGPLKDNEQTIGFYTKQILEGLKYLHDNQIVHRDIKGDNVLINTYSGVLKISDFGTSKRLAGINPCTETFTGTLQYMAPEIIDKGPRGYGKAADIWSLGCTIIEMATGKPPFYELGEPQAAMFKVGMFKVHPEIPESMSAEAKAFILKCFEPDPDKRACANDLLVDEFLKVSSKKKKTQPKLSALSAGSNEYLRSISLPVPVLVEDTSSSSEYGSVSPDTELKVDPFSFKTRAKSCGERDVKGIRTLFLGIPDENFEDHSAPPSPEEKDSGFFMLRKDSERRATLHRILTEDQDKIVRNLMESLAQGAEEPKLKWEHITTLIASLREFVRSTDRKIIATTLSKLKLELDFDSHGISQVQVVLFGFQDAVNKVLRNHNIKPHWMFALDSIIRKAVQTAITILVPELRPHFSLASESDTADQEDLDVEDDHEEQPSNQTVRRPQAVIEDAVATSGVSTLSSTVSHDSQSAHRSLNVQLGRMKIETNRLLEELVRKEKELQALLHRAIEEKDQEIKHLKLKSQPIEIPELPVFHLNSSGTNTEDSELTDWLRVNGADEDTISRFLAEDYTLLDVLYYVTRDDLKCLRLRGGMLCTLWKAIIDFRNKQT
The following applies: at 1 µM.

Chain of Serine/threonine-protein kinase PAK 4 (Homo sapiens) (O96013 whole entry, looked up): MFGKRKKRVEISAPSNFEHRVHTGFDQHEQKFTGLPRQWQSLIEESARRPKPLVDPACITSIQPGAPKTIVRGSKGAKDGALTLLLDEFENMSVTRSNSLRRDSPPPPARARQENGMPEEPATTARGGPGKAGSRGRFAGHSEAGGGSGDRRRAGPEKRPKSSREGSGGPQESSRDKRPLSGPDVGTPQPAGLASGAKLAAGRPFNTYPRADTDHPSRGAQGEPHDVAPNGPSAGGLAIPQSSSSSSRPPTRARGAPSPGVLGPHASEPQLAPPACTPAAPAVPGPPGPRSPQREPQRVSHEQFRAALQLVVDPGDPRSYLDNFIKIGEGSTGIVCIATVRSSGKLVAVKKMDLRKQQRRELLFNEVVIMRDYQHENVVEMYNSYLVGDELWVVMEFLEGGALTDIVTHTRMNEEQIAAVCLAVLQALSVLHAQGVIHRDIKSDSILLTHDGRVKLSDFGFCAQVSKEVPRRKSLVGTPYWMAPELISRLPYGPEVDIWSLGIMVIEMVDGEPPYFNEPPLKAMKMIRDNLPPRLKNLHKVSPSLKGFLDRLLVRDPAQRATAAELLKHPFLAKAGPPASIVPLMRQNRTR

On to `O=C(Nc1cccc(Nc2cc(Nc3cccc(C(F)(F)F)c3)ncn2)c1)C1CC1`, for which the residual activity in [1] came to 94%; in assay [2] it was 79%; in [3] it was 100%; in assay [4] it was 98%; in assay [5] it was 104%; in assay [6], 90%. The residual activity came to 64% in assay [7]; 79% in [8]; 26% in assay [9]; 88% in assay [10]; 22% in assay [11]; 126% in assay [12]. The residual activity was found to be 124% in [13]; 97% in [14]; 73% in assay [15]; 103% in assay [16]; 74% in assay [17]; 90% in [18]. In addition, the residual activity is 127% in assay [19] and 104% in assay [20].
Consider `N#C/C(=C(\N)Sc1ccc(N)cc1)c1ccccc1C(F)(F)F`, for which the residual activity in [1] was found to be 101%; in assay [2], 94%; in assay [3] it was 90%; in assay [4], 89%; in assay [5], 96%; in [6], 96%. Moreover, the residual activity in assay [7] was 105%; in assay [8], 50%; in [9] it was 43%; in assay [10], 65%; in assay [11], 65%; in [12] it was 108%. Further, the residual activity amounted to 111% in assay [13]; 75% in assay [14]; 57% in assay [15]; 77% in assay [16]; 62% in assay [17]; 106% in assay [18]. For the same molecule, the results for the residual activity in assay [19] and in assay [20] were 62% and 106%, respectively.
As to `O=C(Nc1cccc(Nc2nccc(Nc3cccc(C(F)(F)F)c3)n2)c1)C1CC1`, the residual activity is 80% in assay [1]; 34% in assay [2]; 97% in [3]; 107% in assay [4]; 90% in assay [5]; 52% in assay [6]. The residual activity in [7] turned out to be 47%; in assay [8], 25%; in [9] it was 5%; in assay [10] it was 69%; in assay [11], 48%; in assay [12], 106%. In addition, the residual activity came out at 69% in assay [13]; 96% in assay [14]; 81% in [15]; 88% in [16]; 83% in assay [17]; 26% in assay [18]. For the same molecule, the figures for the residual activity in [19] and in assay [20] were 41% and 89%, respectively.
For `O=[N+]([O-])c1ccc(-c2nc(-c3ccc(F)cc3)c(-c3ccncc3)[nH]2)cc1`, the residual activity in assay [1] came out at 108%; in [2] it was 98%; in [3] it was 94%; in assay [4], 96%; in [5], 102%; in assay [6], 105%. Also, the residual activity in [7] was 119%; in assay [8], 50%; in assay [9], 11%; in [10] it was 83%; in [11], 65%; in assay [12], 38%. The residual activity in assay [13] stood at 35%; in assay [14], 97%; in assay [15] it was 94%; in [16] it was 91%; in assay [17], 91%; in assay [18], 103%. Besides, the residual activity came out at 89% in [19] and 96% in assay [20].
Turning to `O=C(O)c1ccc2c3c1cccc3c(=O)n1c3ccccc3nc21`, the residual activity in assay [1] was 100%; in assay [2], 98%; in assay [3], 100%; in assay [4] it was 96%; in assay [5] it was 91%; in [6], 85%. Also, the residual activity in [7] turned out to be 98%; in assay [8], 94%; in [9], 75%; in assay [10], 70%; in assay [11], 49%; in assay [12], 110%. In addition, the residual activity in assay [13] was determined as 108%; in assay [14], 34%; in assay [15] it was 6%; in assay [16] it was 37%; in assay [17], 13%; in [18], 73%. Further, the residual activity in assay [19] turned out to be 28%; in [20], 90%.
Turning to `Cc1ccc(S(=O)(=O)/C=C/C#N)cc1`, the residual activity in assay [1] worked out at 99%; in [2] it was 95%; in assay [3], 106%; in assay [4], 106%; in [5] it was 95%; in [6] it was 84%. In addition, the residual activity in assay [7] was 86%; in assay [8], 81%; in [9] it was 75%; in [10], 99%; in assay [11], 93%; in assay [12] it was 103%. For the same molecule, the residual activity in assay [13] was 106%; in assay [14], 89%; in assay [15], 89%; in assay [16] it was 87%; in assay [17] it was 86%; in assay [18], 109%. In addition, the residual activity in [19] stood at 94%; in [20], 111%.
Take `NC(=O)c1ccc2[nH]c(-c3ccc(Oc4ccc(Cl)cc4)cc3)nc2c1`: the residual activity came out at 97% in assay [1]; 92% in assay [2]; 99% in assay [3]; 113% in [4]; 110% in assay [5]; 103% in assay [6]. Moreover, the residual activity was 123% in assay [7]; 77% in [8]; 61% in assay [9]; 75% in [10]; 87% in [11]; 111% in assay [12]. Further, the residual activity in assay [13] was determined as 97%; in assay [14], 72%; in assay [15], 32%; in assay [16], 71%; in assay [17], 40%; in [18] it was 98%. Also, the residual activity in assay [19] came out at 85%; in [20] it was 80%.
